# Activity calls are given as the source filed them. Calls follow the shape of the dose curve; as a rule, active = well fitted curve in the direction sought with a large enough effect; inconclusive = small, poorly fitted or top-dose-only effect, or another doubt; inactive = no such curve, though single readings can be large; an effect the other way counts as inactive or inconclusive.
# Experiments:
# [1] = target: Alpha-galactosidase (Coffea arabica) (UniProt Q42656); experiment: Counterscreen for Glucocerebrosidase Inhibitors: qHTS Assay for Coffee Bean alpha-Galactosidase at pH 4.5 (AID 957); settings: purified coffee bean alpha-galactosidase, fluorogenic substrate; series mostly up to 76.9 µM
# Sequence of Alpha-galactosidase (Coffea arabica) (Q42656 whole entry, looked up): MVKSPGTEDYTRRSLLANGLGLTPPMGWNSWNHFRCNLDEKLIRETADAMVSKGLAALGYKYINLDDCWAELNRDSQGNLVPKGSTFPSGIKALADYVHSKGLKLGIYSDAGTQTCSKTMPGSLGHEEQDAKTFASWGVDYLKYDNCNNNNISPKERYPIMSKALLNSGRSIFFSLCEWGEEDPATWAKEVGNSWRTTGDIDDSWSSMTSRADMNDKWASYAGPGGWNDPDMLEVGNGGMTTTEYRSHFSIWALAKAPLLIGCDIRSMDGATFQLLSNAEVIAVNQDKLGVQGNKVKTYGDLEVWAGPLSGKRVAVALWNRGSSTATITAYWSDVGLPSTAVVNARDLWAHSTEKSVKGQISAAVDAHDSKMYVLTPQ
# Procedure, shortened: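 Coffee bean enzyme (2 nM) with 80 uM 4-methylumbelliferyl alpha-D-galactopyranoside in 50 mM citric acid, 0.005% Tween-20, pH 4.5, 20 min at room temperature; compounds 0.7 nM–77 uM. Stopped at pH 10, fluorescence 365/440 nm; AC50 from Hill fits.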
# [2] = target: Alpha-galactosidase (Coffea arabica) (UniProt Q42656); experiment: Counterscreen for Glucocerebrosidase Inhibitors: qHTS Assay for Coffee Bean alpha-Galactosidase at pH 5.9 (AID 998); settings: coffee bean alpha-galactosidase enzyme assay; series mostly up to 76.9 µM
# Procedure, shortened: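 Compounds were titrated from 0.7 nM to 77 uM against green coffee bean alpha-galactosidase (2 nM) using 80 uM fluorogenic 4-methylumbelliferyl substrate. After 20 min at room temperature, reactions were stopped at pH 10 and read by fluorescence.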
SMILES,outcome [1],outcome [2]
CO/N=C(\C(=O)N[C@@H]1C(=O)N2C(C(=O)O)=C(COC(C)=O)CS[C@@H]12)c1csc(N)n1,inactive,inactive
C[C@]1(C2CCCC2)Cc2cc(OCC(=O)O)c(Cl)c(Cl)c2C1=O,inactive,inactive
C[C@@H]1c2cccc(O)c2C(O)=C2C(=O)[C@@]3(O)C(O)=C(C(N)=O)C(=O)[C@@H](N(C)C)[C@@H]3[C@@H](O)[C@@H]21,inactive,inactive
O=[N+]([O-])c1ccc(CSc2ncnc3c2ncn3[C@@H]2O[C@@H](CO)[C@@H](O)[C@H]2O)cc1,inactive,inactive
COc1cc2nc(N3CC=[N+](C(=O)c4ccco4)CC3)nc(N)c2cc1OC,inactive,inactive
CCCCC[C@H](O)CCCC(=O)O,inactive,inactive
N#C[C@@H](Cc1ccc(O)c(O)c1)C(=O)N1CCc2ccccc21,inactive,inactive
CC(C)NC[C@@H](O)COc1ccc(CCOCC2CC2)cc1,inactive,inactive
Cc1cccc(C)c1OC[C@@H](N)C(C)C,inactive,inactive
C[C@@H](C[N+](C)(C)C)OC(N)=O,inactive,inactive
C[C@H](O)[C@H](O)[C@@H]1CNc2nc(N)[nH]c(=O)c2N1,inactive,inactive
Nc1ncnc2c1nc(Br)n2[C@@H]1O[C@H]2COP(=O)(O)O[C@@H]2[C@H]1O,inactive,inactive
COc1c2c(nc3ccccc13)O[C@@H]([C@@](C)(O)CO)C2,inactive,inactive
O=c1cc(O)cc(/C=C\c2ccc(O)c(O)c2)o1,inactive,inactive
OCCN1CCN(CC/C=C2\c3ccccc3Sc3ccc(C(F)(F)F)cc32)CC1,inactive,inactive
O=C(O)CCCC[C@H]1CCSS1,inactive,inactive
OC[C@@H]1O[C@H](O)[C@@H](Cl)[C@H](O)[C@@H]1O,inactive,inactive
CN1C(=O)CC[C@@H]1c1cccnc1,inactive,inactive
C[C@@H]1C[C@@H]2[C@H]3CCC4=CC(=O)C=C[C@]4(C)[C@]3(F)[C@@H](O)C[C@@]2(C)[C@@]1(O)C(=O)CO,inactive,inactive
CN(C)CCO[C@](C)(c1ccccc1)c1ccccn1,inactive,inactive
COC(=O)C1=C(C)NC(C)=C(C(=O)OCCN(C)Cc2ccccc2)[C@@H]1c1cccc([N+](=O)[O-])c1,inactive,inactive

SMILES,outcome [1],outcome [2]
CCN(CC)CCC[C@H](C)Nc1ccnc2cc(Cl)ccc12,inactive,inactive
O=C1O/C(=C\Br)CC[C@@H]1c1cccc2ccccc12,inactive,inactive
COc1cc([C@@H](O)CO)ccc1OS(=O)(=O)O,inactive,inactive
O=c1ccn([C@@H]2O[C@@H](COP(=O)(O)OP(=O)(O)O)[C@H](O)[C@@H]2O)c(=O)[nH]1,inactive,inactive
Cc1c(C)c2c(c(C)c1O)CC[C@@](C)(CN1CCN(c3cc(N4CCCC4)nc(N4CCCC4)n3)CC1)O2,inactive,inactive
N[C@H](C(=O)N[C@@H]1C(=O)N2C(C(=O)O)=C(Cl)CS[C@@H]12)c1ccccc1,inactive,inactive
CC(C)(C)NC[C@H](O)c1ccc(O)c(CO)c1,inactive,inactive
Nc1ncnc2c1ncn2[C@@H]1O[C@@H](CO)[C@H](O)[C@@H]1O,inactive,inactive
COc1ccc(NC(=O)/C=C\c2ccc(Cl)cc2)cc1,inactive,inactive
Nc1ccn([C@@H]2O[C@@H](CO)[C@@H](O)[C@H]2O)c(=O)n1,inactive,inactive
N[C@H](Cc1cccc(-c2ccccc2CP(=O)(O)O)c1)C(=O)O,inactive,inactive
CC[C@H](NC(C)C)[C@H](O)c1ccc(O)c(O)c1,inactive,inactive
Oc1cc2c(c(Cl)c1O)CCNC[C@H]2c1ccccc1,inactive,inactive
NC(=S)NCCC[C@@H](N)C(=O)O,inactive,inactive
CC(=O)S[C@@H]1CC2=CC(=O)CC[C@@]2(C)[C@H]2CC[C@]3(C)[C@H](CC[C@@]34CCC(=O)O4)[C@H]12,inactive,inactive
C[C@H](Oc1ccc(Oc2cnc3ccc(Cl)cc3n2)cc1)C(=O)O,inactive,inactive
CNc1ncnc2c1ncn2[C@H]1C[C@@H](OP(=O)(O)O)[C@H](COP(=O)(O)O)O1,inactive,inactive
Oc1cc2c(cc1O)[C@H](c1ccccc1)CNCC2,inactive,inactive
COc1cc2nc(N3CCN(C(=O)[C@H]4CCCO4)CC3)nc(N)c2cc1OC,inactive,inactive
CCNC(=O)[C@@H]1O[C@@H](n2cnc3c(N)nc(NCCc4ccc(CCC(=O)O)cc4)nc32)[C@H](O)[C@@H]1O,inactive,inactive
